Screens (PubChem BioAssay)
Only some compounds are listed: those with a hit (about 2% of all), similar ones and a draw of the others.
LDHA inh – qHTS assay for inhibitors of human lactate dehydrogenase; L-lactate dehydrogenase A chain (Homo sapiens), P00338; purified LDHA, NADH/diaphorase-resazurin fluorescence; active compounds read low; activity change, % (values are at about 110 or 230 µM); 480,000 tested, 0.15% active; AID 1347041, 2019; in the data active means activity change below about -30%; inconclusive means mostly about -25% to -30%;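 further: plate controls were DMSO wells for no effect and wells without enzyme for full effect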
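Enzyme activity of human lactate dehydrogenase 5 (2 nM; 0.06 mM NADH, 0.2 mM pyruvate, 5 min, RT) is measured via a resazurin/diaphorase fluorescence readout of residual NADH.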
mIDH1 inhibitor – qHTS for Inhibitors of mutant isocitrate dehydrogenase 1 (IDH1): qHTS; Isocitrate dehydrogenase [NADP] cytoplasmic (Homo sapiens), O75874; IDH1-R132H enzyme, NADPH consumption, diaphorase/resazurin fluorescence; Potency, µM (top dose mostly 76.6 µM), for inactives: top-dose activity change, negative = inhibition, actives largely listed as inhibitors; 390,000 tested, 0.093% active; AID 602179, 2012; further: potency means the concentration at half of the fitted maximal effect; on the % scale 0 is the no-effect control and ±100 the full control effect; nearly all actives have a fitted effect of over 65% in size
Target sequence (O75874 whole entry R132H, stated change not applied): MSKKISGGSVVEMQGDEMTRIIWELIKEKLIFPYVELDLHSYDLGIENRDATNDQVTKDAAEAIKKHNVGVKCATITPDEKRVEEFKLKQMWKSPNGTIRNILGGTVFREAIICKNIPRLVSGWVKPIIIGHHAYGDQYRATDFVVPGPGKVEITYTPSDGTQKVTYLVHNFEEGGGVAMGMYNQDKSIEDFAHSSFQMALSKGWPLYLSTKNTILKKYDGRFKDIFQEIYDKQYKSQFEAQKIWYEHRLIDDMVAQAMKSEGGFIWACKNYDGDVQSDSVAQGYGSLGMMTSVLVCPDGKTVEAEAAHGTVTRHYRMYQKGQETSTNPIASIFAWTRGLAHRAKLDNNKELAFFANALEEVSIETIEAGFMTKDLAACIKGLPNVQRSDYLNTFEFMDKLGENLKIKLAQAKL
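IDH1-R132H (0.5 ug/mL dispensed) in pH 7.5 Tris buffer was preincubated 30 min with compound, then given a substrate mix of 0.016 mM NADPH and 2 mM alpha-KG for 80 min at room temperature; remaining NADPH was read by diaphorase/resazurin fluorescence.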
FUS suppressor – qHTS for Suppressors of FUS Proteinopathy: Primary screen using FUS-linked yeast assay | Potency, µM (series often up to 76.6 µM), actives largely listed as activators | S. cerevisiae FUS-expressing, growth rescue, OD600, 24 h | 390,000 tested, 0.24% active;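 further: potency means the concentration at half of the fitted maximal effect; plate controls were DMSO vehicle for no effect and reference control for full effect; nearly all actives have a fitted effect of over 55% in size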
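Steps: raffinose overnight preculture; dilution to OD 0.005 in 2% galactose minimal medium; compound addition (concentration series); 24hr at 30C, 99% humidity; absorbance read at 600 nm.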
aSyn rescue – qHTS of alpha-syn Inhibitors. AID 652106, 2013. Yeast expressing alpha-synuclein, growth rescue, BacTiter-Glo, 24 h. 370,000 tested, 0.14% active. Potency, µM (highest dose often 46.1 µM), without a hit: at the top dose growth rescue (activation), most hits filed as activators; further: potency means the concentration at half of the fitted maximal effect; % of control where 0% means no effect; nearly all actives have a fitted effect of over 65% in size
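Screening used galactose-induced yeast with toxic alpha-synuclein levels, exposed to compound for 24 hr at 30 deg C. Cell growth, read with BacTiter-Glo luminescence, gave the measured signal.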
Abeta yeast res – qHTS for compounds that reverse cellular toxicity of Amyloid beta (A-beta) peptide in yeast: Primary Screen; yeast expressing A-beta42, growth rescue, OD600, 48 h; response scale: 0% DMSO, 100% iron-clioquinol control; Potency, µM (series often up to 46.1 µM), hits mostly activators; 410,000 tested, 0.063% active; further: potency means the concentration at half of the fitted maximal effect; nearly all actives have a fitted effect of over 55% in size
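Yeast growth medium received pinned compounds, then yeast cells expressing toxic A-beta were added; plates incubated at 30 C for 48 hr. Growth read as absorbance at 600 nm, normalized to DMSO and equimolar FeCl3 plus clioquinol controls.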
TDP-43 yeast inh – qHTS of TDP-43 Inhibitors. TDP-43 expressing yeast growth rescue, BacTiter-Glo, 24 h. Potency, µM (doses to about 46.1 µM), for inactives: top-dose growth rescue (activation), most hits filed as activators. 410,000 tested, 1.8% active; further: potency means the concentration at half of the fitted maximal effect; % of control where 0% means no effect; nearly all actives have a fitted effect of over 50% in size
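Galactose-induced TDP-43 yeast, OD600=0.02, compound pinned; 24 hr, 30 deg C; BacTiter-Glo luminescence for growth. Inhibitors of TDP-43 toxicity read as activators.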
Active calls of the source: *; i = inactive; u = inconclusive; x = not tested or not shown; [ ] = remark or other dose. Unless noted, the call rests on the fitted dose curve; in most records, active means well fitted curve in the direction sought with a large enough effect; inconclusive means small, poorly fitted or top-dose-only effect, or another doubt; inactive means no such curve, though single readings can be large; an effect the other way counts as inactive or inconclusive.

SMILES | LDHA inh | mIDH1 inhibitor | FUS suppressor | aSyn rescue | Abeta yeast res | TDP-43 yeast inh
O=C(Nc1ccc(Cl)c(C(F)(F)F)c1)c1ccncc1 | -1 | 3% | i | -1% | i | 10µM*
CCOc1ccc2nc(N3C(=O)C(O)=C(C(=O)c4ccco4)C3c3ccco3)sc2c1 (configuration not stated) | -15 | 0% | i | -9% | i | -7%
O=C(Nc1ccccc1C(F)(F)F)c1cc(=S)[nH]c2ccccc12 | -15 | x | x | x | x | x
Clc1ccc(-c2nc3cnccn3c2NC2CCCC2)cc1 | 0 | 0% | i | 0% | i | 13µM*
CC(=O)c1cc2c(cc1NC(=O)CSc1nc3ccc(C)cc3[nH]1)OCO2 | -3 | -7% | i | 8% | i | 13µM*
Cc1cccc(C(=O)Nc2ccc(NC(=S)NC(=O)c3ccc(Cl)cc3)cc2)c1 | 3 | x | x | x | x | x
CC1CN(C(=O)CCC(=O)Nc2cc(F)ccc2F)c2ccccc2S1 (configuration not stated) | 4 | -6% | i | x | i | 11µM*
C#CCSc1nncn1C(=O)/C=C/c1ccccc1 | 2 | 3% | i | 13µM* | i | -16%
Cc1sc2nc(-c3cccnc3)nc(Cl)c2c1-c1ccccc1 | 0 | -4% | x | -23% | i | 25µM*
CC(=O)N(Cc1cccnc1)c1nc2c(C)cccc2s1 | -2 | 10% | i | x | i | u
N#Cc1ccccc1OCC(=O)Nc1ccc2c(c1)OCCCO2 | -4 | -2% | i | 17% | i | 13µM*
Cc1ccc(C)c(NC(=O)CSc2nccn2-c2cccc(C)c2C)c1 | 1 | -10% | i | x | i | u
O=C(N1CCN(c2nc(-c3ccccc3)c3ccccc3n2)CC1)C(F)(F)F | 3 | x | x | x | x | x
Cc1nc2ccc(NS(=O)(=O)c3c(F)cc(F)cc3Br)cc2s1 | 0 | -8% | i | u | i | 16µM*
Cc1nc(N2CCOCC2)c2c3c(sc2n1)CCC3 | 3 | 7% | i | 13% | i | 15%
CCOC(=O)c1cc(C)nc2c1c(=O)n(Cc1nc(-c3ccc(C(C)C)cc3)oc1C)c(=O)n2C | 9 | x | x | x | x | x
Cc1ccc(C(=O)n2c(N)nc3ccccc32)cc1 | 0 | 3% | i | -26% | i | -8%[0.397 µM]
COc1ccccc1-c1noc(-c2cccnc2)n1 | -5 | 3% | i | 4% | i | 11µM*
O=C(O)c1cc(-c2cccs2)nc2ccc(Cl)cc12 | 9 | x | x | x | x | x
Brc1cccc(OCCN2CCCCC2)c1 | -33* | 16% | i | -2% | i | -21%
CC1(C)CC(N2CCOCC2)=CC(=[N+]2CCOCC2)C1 | -10 | -1% | i | -8% | i | -8%
O=C(CSCc1ccccc1Br)N/N=C/c1ccc2c(c1)OCO2 | 1 | 4% | x | -7% | i | 18µM*
CCCCN(C)c1ncnc2c1cnn2-c1cccc(Cl)c1 | -11 | -6% | i | x | i | 13µM*
O=C(NCc1ccccc1)C1C(=O)Nc2ccccc2C(=O)N1C1CCCC1 (configuration not stated) | -3 | x | i | 2% | i | 15%
O=C(C#Cc1ccccc1)c1ccc([N+](=O)[O-])cc1 | -6 | 4% | i | -14% | i | 11µM*
SMILES | LDHA inh | mIDH1 inhibitor | FUS suppressor | aSyn rescue | Abeta yeast res | TDP-43 yeast inh
COc1ccc(-c2c(C)nn3c(C(F)(F)F)cc(C)nc23)cc1 | -3 | -4% | i | -5% | i | 27%
Oc1ccc(/C=C/c2nc(-c3ccc(F)cc3)cs2)cc1 | 2 | x | x | x | x | x
Cc1ccc(C(=O)Nc2nc(-c3ccccn3)cs2)cc1S(=O)(=O)N1CCOCC1 | 2 | 2% | i | 13µM* | i | u
O=C(NCc1ccco1)C(c1ccncc1)N(C(=O)Cc1cccs1)c1ccccc1 (configuration not stated) | 2 | -9% | i | -1% | i | -19%
COc1cccc(C(=O)Nc2ccc3oc(-c4cccnc4)nc3c2)c1 | -4 | x | x | x | x | x
COc1ccccc1/C=C1\NC(=S)N(CC2CCCO2)C1=O (configuration not stated) | -5 | 11% | i | 1% | i | 14µM*
Cc1ccc(Nc2nnc(SCC(=O)Nc3ncc(S(=O)(=O)c4ccc([N+](=O)[O-])cc4)s3)s2)cc1 | -4 | 5% | x | 5% | i | -2%
C=CCC[C@@H](CCCCC)OC(=O)/C=C/[C@H](O)[C@@H](O)C[C@H](O)CC=C | 4 | x | u | 20µM* | i | 28%
Nc1ncnc2c1ncn2[C@@H]1O[C@H](COP(=O)(O)OP(=O)(O)OP(=O)(O)OP(=O)(O)OC[C@@H]2O[C@H](n3cnc4c(N)ncnc43)[C@@H](O)[C@H]2O)[C@@H](O)[C@H]1O | x | x | x | 7.3µM* | x | x
Cc1ccc(Nc2nnc(-c3ccc(C)c(S(=O)(=O)NC(C)(C)CO)c3)c3ccccc23)c(C)c1 | 1 | x | x | x | x | x
COc1ccc(OC)c(NC(=O)CC2SC(=Nc3ccccc3)N(CCc3ccccn3)C2=O)c1 (configuration not stated) | 2 | 5% | 35µM* | 8% | i | 2%
CC(C)N(C(=O)CSc1nc2c([nH]1)c(=O)n(C)c(=O)n2C)c1ccccc1 | -5 | -4% | i | 1% | i | 18%
COc1ccc(/C=N/n2c(SC)nnc2-c2ccccc2)cc1C | -3 | 1% | i | 4% | i | 16µM*
COc1ccc(-c2nc3c4ccccc4ccn3c2Cc2ccsc2)cc1OC | -5 | x | u | -7% | i | u
CC(C)c1cnc2c(c1SCC(=O)Nc1cccc([N+](=O)[O-])c1)c(=O)n(C)c(=O)n2C | 9 | 9% | i | x | i | 11µM*
C[C@H](CO)N1C[C@H](C)[C@@H](CN(C)S(=O)(=O)c2cccs2)Oc2ccc(NC(=O)Nc3ccc4c(c3)OCO4)cc2C1=O | 2 | -16% | u | -7% | i | 6%
O=C(CC1CCCCC1)Nc1ccc(-c2nc3ccccc3s2)cc1 | -6 | x | x | x | x | x
C/C(=N\NC(=S)NCc1ccccc1)c1ccccc1F | -8 | -2% | i | -8% | 11µM* | -11%
